The source made the active and inactive calls. Unless noted, the rule behind the calls is not given here.
What was measured:
[1] = HepG2 liver cancer cell viability effects, profiling panel, resazurin fluorescence, 24 h, PK04 Diversity Set (AID 1172); settings: higher = more signal; note: test concentration not given here
[2] = basal S. cerevisiae growth modulation, no modifier, primary screen, OD600, strain BY4716, 24 h, basal condition (AID 1173); settings: OD600, 24 h, higher = more signal, called active from +8 up or from −8 down
[3] = MM1S myeloma cell viability, profiling panel, resazurin fluorescence, basal, 24 h, PK04 Diversity Set (AID 1174); settings: higher = more signal, called active from +8 up or from −8 down;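 note: MM1S multiple myeloma cell line; test concentration not given here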
[4] = molecular target: Dihydroorotate dehydrogenase (quinone), mitochondrial (Plasmodium falciparum (isolate 3D7)) (UniProt Q08210); test: PfDHODH enzyme inhibitors, primary screen, biochemical, C-terminal His tag, absorbance 600 nm (AID 1175); settings: DCIP absorbance 600 nm, higher = more signal, called active from +8 up or from −8 down;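 note: recombinant parasite enzyme with a five histidine tag at its C terminus; test concentration not given here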
[5] = P. aeruginosa biofilm formation inhibitors, primary screen, strain PAO1, LB-PBS medium, absorbance 600 nm (AID 1176); note: test concentration not given here; settings: P. aeruginosa PAO1 growth/biofilm, A600, 12 h; higher = more signal
[6] = S. cerevisiae RM11-1a growth modifiers, primary screen, strain RM11-1a, OD600, basal, 24 h (AID 1177); settings: OD600, 24 h, higher = more signal, called active from +8 up or from −8 down;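 note: cultures grown under basal conditions with no added stressor; test concentration not given here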
[7] = E. coli acrAB mutant growth effects, primary screen, E. coli filamentation inducers, strain DRC39, OD650, 24 h (AID 1178); settings: higher = more signal, called active from +8 up or from −8 down;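 note: growth measured as culture turbidity by optical density at 650 nm; test concentration not given here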
[8] = E. coli acrAB mutant growth effects, primary screen, E. coli filamentation inducers, strain DRC39, OD650, 48 h (AID 1179);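 note: screen aims at cell division blockers that make cells filament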; settings: E. coli DRC39 delta-acrAB growth, higher = more signal, called active from +8 up or from −8 down
[9] = RPMI8226 myeloma cell viability, profiling panel, resazurin fluorescence, basal, 24 h, PK04 Diversity Set (AID 1180); settings: higher = more signal;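 note: RPMI8826 multiple myeloma cell line at 5000 cells per well; test concentration not given here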
[10] = molecular target: E3 ubiquitin-protein ligase XIAP (Homo sapiens) (UniProt P98170); test: XIAP binders, primary screen, biophysical, small-molecule microarray, fluorescence 635 nm (AID 1181); settings: small-molecule microarray binding, higher = more signal;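 note: score merges 667 nm emission and signal to noise over triplicate slides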
E3 ubiquitin-protein ligase XIAP (Homo sapiens), sequence (P98170 whole entry, looked up): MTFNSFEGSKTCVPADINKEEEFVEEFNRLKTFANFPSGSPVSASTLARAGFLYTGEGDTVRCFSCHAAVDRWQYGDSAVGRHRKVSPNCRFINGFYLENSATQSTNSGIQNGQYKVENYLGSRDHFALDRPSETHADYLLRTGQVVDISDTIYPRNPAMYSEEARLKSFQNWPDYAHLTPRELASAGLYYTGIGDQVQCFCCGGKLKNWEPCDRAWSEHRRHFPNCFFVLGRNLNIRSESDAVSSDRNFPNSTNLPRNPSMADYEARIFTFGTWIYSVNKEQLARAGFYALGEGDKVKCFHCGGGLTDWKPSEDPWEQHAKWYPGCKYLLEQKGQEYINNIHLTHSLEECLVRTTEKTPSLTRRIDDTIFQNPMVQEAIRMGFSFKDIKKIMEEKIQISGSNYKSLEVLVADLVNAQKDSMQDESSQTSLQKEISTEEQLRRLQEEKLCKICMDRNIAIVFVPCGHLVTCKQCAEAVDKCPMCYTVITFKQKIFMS

Dihydroorotate dehydrogenase (quinone), mitochondrial (Plasmodium falciparum (isolate 3D7)), sequence (Q08210 whole entry, looked up): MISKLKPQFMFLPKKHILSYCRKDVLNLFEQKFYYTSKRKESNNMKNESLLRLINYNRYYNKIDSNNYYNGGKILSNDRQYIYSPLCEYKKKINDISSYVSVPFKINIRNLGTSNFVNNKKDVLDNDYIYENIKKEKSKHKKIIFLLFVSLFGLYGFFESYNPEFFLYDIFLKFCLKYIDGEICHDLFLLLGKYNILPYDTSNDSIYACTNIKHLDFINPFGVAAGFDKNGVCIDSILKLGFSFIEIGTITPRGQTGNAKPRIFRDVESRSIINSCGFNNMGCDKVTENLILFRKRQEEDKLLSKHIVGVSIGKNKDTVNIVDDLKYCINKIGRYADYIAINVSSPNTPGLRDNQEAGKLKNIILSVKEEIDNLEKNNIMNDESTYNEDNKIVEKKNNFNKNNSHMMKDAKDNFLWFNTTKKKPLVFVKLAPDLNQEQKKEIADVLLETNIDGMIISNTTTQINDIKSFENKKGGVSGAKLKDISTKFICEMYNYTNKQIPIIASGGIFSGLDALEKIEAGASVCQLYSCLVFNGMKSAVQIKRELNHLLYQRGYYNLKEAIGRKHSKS

SMILES	z-score [1]	z-score [2]	z-score [3]	composite z-score [4]	z-score [5]	z-score [6]	z-score [7]	z-score [8]	z-score [9]	composite z-score [10]
CCOC(=O)C[C@H]1[C@H](OC(=O)Cc2ccc3c(c2)OCO3)[C@@H](NC(=O)c2ccccc2)c2cc(OCCCO)ccc2N1C(=O)c1ccc2ccccc2n1	-0.287	-1.02 (inactive)	0.426 (inactive)	-1.03 (inactive)	-0.0057 (inactive)	-1.68 (inactive)	0.907 (inactive)	0.88 (inactive)	0.121	-0.138
COc1cccc(C)c1NC(=O)O[C@H]1[C@H](OC(=O)Nc2ccccc2)[C@H](OC(=O)Nc2ccccc2)[C@@H](OC)O[C@@H]1CO	-1.22	0.803 (inactive)	-2.2 (inactive)	0.111 (inactive)	0.565 (inactive)	0.673 (inactive)	0.462 (inactive)	-0.358 (inactive)	-1.65	0.0744
COCCOC(=O)N1C(=O)[C@@]2(c3cc(C#CCCO)ccc31)[C@H](C(=O)N1CCc3cc(OC)c(OC)cc3C1)[C@H]1C(=O)O[C@H](c3ccccc3)[C@H](c3ccccc3)N1[C@@H]2c1ccc(OCCO)cc1	1.36	0.543 (inactive)	0.665 (inactive)	-1.45 (inactive)	2.19 (inactive)	0.0817 (inactive)	0.443 (inactive)	1.75 (inactive)	0.152	-0.0412
C=CCOc1ccc([C@@H]2CC=C(C(=O)OCC)[C@H](c3cccc(Br)c3)N2S(=O)(=O)c2ccc(C)cc2)cc1	-0.696	0.465 (inactive)	0.262 (inactive)	-1.92 (inactive)	0.285 (inactive)	-0.897 (inactive)	-0.273 (inactive)	1.05 (inactive)	-0.155	-0.258
Cc1ccc(S[C@]2(C(=O)NCC(C)C)CC(=O)N(C3CCCCC3)[C@@H]2c2ccc(CO)cc2I)cc1	0.33	-1.05 (inactive)	0.0989 (inactive)	-0.0804 (inactive)	-0.81 (inactive)	-0.115 (inactive)	0.12 (inactive)	0.598 (inactive)	-0.693	-0.0559
C[N+](C)(C)CCCC[C@@H]1NC(=O)[C@H]2C[C@@H](C(=O)NCCCCCCN)[C@@H](c3cccc(OCCO)c3)N2C1=O	-2.69	-0.707 (inactive)	0.45 (inactive)	-0.114 (inactive)	1.18 (inactive)	-0.0241 (inactive)	-0.678 (inactive)	-1.35 (inactive)	0.652	0.194
C=CCC(OC(C)=O)[C@@H]1[C@@H](N(Cc2ccc(-c3ccccc3)cc2)C(=O)c2cccc3ccccc23)c2cc(OCCCO)ccc2N1C(=O)c1ccc2ccccc2n1 (stereo not given in full)	-0.253	-0.953 (inactive)	0.0319 (inactive)	-0.178 (inactive)	0.161 (inactive)	-0.909 (inactive)	0.908 (inactive)	0.376 (inactive)	0.131	-0.0282
CC(C)(C)OC(=O)CC[C@@]1(C(=O)N2CCCCC2)N=C(c2ccc(OCCCO)cc2)O[C@@H]1c1ccccc1CN=[N+]=[N-]	0.613	0.0243 (inactive)	0.053 (inactive)	0.113 (inactive)	-0.223 (inactive)	0.978 (inactive)	-0.366 (inactive)	0.831 (inactive)	0.0127	0.183
[N-]=[N+]=NCc1ccccc1[C@H]1OC(c2ccc(OCCCO)cc2)=N[C@@]1(Cc1ccccc1N=[N+]=[N-])C(=O)NCCN1CCOCC1	-0.634	-1.11 (inactive)	-1.22 (inactive)	1.15 (inactive)	0.591 (inactive)	1.41 (inactive)	-0.0057 (inactive)	-0.357 (inactive)	-1.17	-0.0414
COc1cc(C(O)C2C=CC3C(=O)NC(=O)C3N2Nc2ccc(Cl)cc2Cl)cc(OC)c1OC (stereo not given)	-0.925	-12.7 (active)	-0.679 (inactive)	0.0871 (inactive)	0.683 (inactive)	0.1 (inactive)	-0.305 (inactive)	-0.425 (inactive)	-0.933	0.0454
COc1ccc(C(=O)Nc2ccc(CN3C(=O)[C@]4(O[C@H](CCn5cc([C@H](O)c6ccccc6)nn5)[C@@H]([Si](C)(C)c5ccc(OC)cc5)[C@@H]4C)c4ccccc43)cc2)cc1	-1.34	-0.884 (inactive)	-3.17 (inactive)	-0.0934 (inactive)	1.55 (inactive)	1.63 (inactive)	0.938 (inactive)	0.63 (inactive)	-3.24	0.0623
CCCc1cc2c(n1Cc1ccc(OC)cc1)C(C)C1CN(C(=O)c3ccccc3)C(C)(C(=O)OC)C21 (stereo not given)	-1.34	1.08 (inactive)	-1.69 (inactive)	-0.118 (inactive)	1.21 (inactive)	0.864 (inactive)	-1.09 (inactive)	-0.395 (inactive)	-1.7	0.493
COc1ccc(C#Cc2ccc3c(c2)[C@]2(C(=O)N3)[C@H](c3ccc(OCCO)cc3)N3[C@H](c4ccccc4)[C@H](c4ccccc4)OC(=O)[C@H]3[C@@H]2C(=O)N2CCN(c3ncccn3)CC2)cc1	1.45	1.56 (inactive)	1.48 (inactive)	-1.7 (inactive)	1.66 (inactive)	1.92 (inactive)	0.101 (inactive)	-0.344 (inactive)	1.61	0.16
C=C(COC)C(=O)CC[C@H](OC(=O)c1ccccc1-c1ccccc1C(=O)O)c1ccc(OCCO)cc1	-0.381	0.142 (inactive)	-0.288 (inactive)	-0.575 (inactive)	1.3 (inactive)	-0.386 (inactive)	-0.752 (inactive)	-0.561 (inactive)	-0.7	0.0223
O=C(O)[C@]1(CCS(=O)(=O)c2ccccc2)N=C(c2ccc(OCCCO)cc2)O[C@@H]1c1ccccc1	0.93	-0.334 (inactive)	0.716 (inactive)	-0.295 (inactive)	-1.3 (inactive)	-0.707 (inactive)	1.92 (inactive)	0.815 (inactive)	0.314	-0.0988
CCCNC(=O)[C@@H]1c2ccccc2C(=O)N(CC23CC4CC(CC(C4)C2)C3)[C@H]1c1ccc(CO)cc1	-0.411	-0.774 (inactive)	0.411 (inactive)	0.627 (inactive)	0.718 (inactive)	0.987 (inactive)	-0.0494 (inactive)	-0.501 (inactive)	0.748	1.94
Cc1ccc(N2C(=O)c3ccccc3[C@](C)(C(=O)NC(C)C)[C@@H]2c2ccc(CO)cc2)nc1	-0.591	0.201 (inactive)	0.761 (inactive)	-3.7 (inactive)	0.599 (inactive)	-0.243 (inactive)	0.381 (inactive)	-0.111 (inactive)	0.818	-0.272
COC(=O)[C@@]1(Cc2ccccc2)[C@H]2c3cc(C(=O)N(C)C)n(Cc4ccccn4)c3C[C@H]2CN1C(=O)c1ccccc1	-0.802	1.6 (inactive)	-1.33 (inactive)	0.611 (inactive)	0.964 (inactive)	0.781 (inactive)	-1.19 (inactive)	-0.507 (inactive)	-1.26	0.124
COC(=O)[C@]1(Cc2ccccc2CN=[N+]=[N-])N=C(c2ccc(OCCCO)cc2)O[C@@H]1c1ccccc1	-2.08	1.42 (inactive)	-4.5 (inactive)	2.51 (inactive)	0.948 (inactive)	3.06 (inactive)	0.286 (inactive)	-0.865 (inactive)	-5.26	-0.184
Cc1ccc(S[C@]2(C(=O)O)CC(=O)N(Cc3ccccc3C(F)(F)F)[C@@H]2c2ccc(CO)cc2)cc1	0.44	-0.0891 (inactive)	0.478 (inactive)	0.52 (inactive)	0.127 (inactive)	0.383 (inactive)	0.232 (inactive)	1.14 (inactive)	-0.285	-0.313
CCCCC(O)C1C=CC2C(=O)N(Cc3ccccc3)C(=O)C2N1n1cnnc1 (stereo not given)	-1.23	0.0393 (inactive)	-0.748 (inactive)	0.504 (inactive)	0.148 (inactive)	-0.601 (inactive)	-0.395 (inactive)	-0.436 (inactive)	-0.409	0.0937
CN(C)CCCCCCNC(=O)[C@@H]1C[C@@H]2C(=O)NCC(=O)N2[C@@H]1c1ccc(O)cc1	-1.01	-1.06 (inactive)	-1.26 (inactive)	-0.493 (inactive)	-0.13 (inactive)	-0.832 (inactive)	-0.208 (inactive)	-0.823 (inactive)	-1.35	0.249

Reference: PubChem BioAssay
